Bioassay records deposited in PubChem BioAssay by National Center for Advancing Translational Sciences (NCATS).
A selection: hits, their analogues and other compounds. The true share with any hit is near 6.9%.
Vif-A3F inh = Vif-A3F binding inhibition; Potency, µM (doses to about 46.1 µM), inactives show at the highest dose activity, negative = active; 0.2% of 390,000 active; HeLa A3F-eYFP + Vif (tagged APOBEC3F with the HIV-1 protein that degrades it), YFP fluorescence increase; AID 602313; also: potency is read from the fitted curve at half-maximal effect; % of control where 0% means no effect; nearly all actives have a fitted effect of over 65% in size
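Fluorescence increase (Ex 488/Em 500-530) after overnight compound treatment at 37 deg C flags inhibition of Vif-driven A3F-eYFP loss in stable HeLa A3F-eYFP/Vif cells seeded overnight beforehand.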
Vif-APOBEC3G blk = Vif-A3G binding inhibition; Potency, µM (highest dose often 46.1 µM), for the others: at the top dose activity, negative = active, most hits filed as inhibitors; 0.076% of 410,000 active; Q9HC16; HeLa A3G-eYFP + Vif (tagged APOBEC3G with the HIV-1 protein that degrades it), YFP fluorescence, overnight; also: potency is read from the fitted curve at half-maximal effect; % is scaled to controls: 0 for no effect and ±100 for the full control effect; nearly all actives have a fitted effect of over 60% in size
Target sequence (Q9HC16 whole entry, looked up): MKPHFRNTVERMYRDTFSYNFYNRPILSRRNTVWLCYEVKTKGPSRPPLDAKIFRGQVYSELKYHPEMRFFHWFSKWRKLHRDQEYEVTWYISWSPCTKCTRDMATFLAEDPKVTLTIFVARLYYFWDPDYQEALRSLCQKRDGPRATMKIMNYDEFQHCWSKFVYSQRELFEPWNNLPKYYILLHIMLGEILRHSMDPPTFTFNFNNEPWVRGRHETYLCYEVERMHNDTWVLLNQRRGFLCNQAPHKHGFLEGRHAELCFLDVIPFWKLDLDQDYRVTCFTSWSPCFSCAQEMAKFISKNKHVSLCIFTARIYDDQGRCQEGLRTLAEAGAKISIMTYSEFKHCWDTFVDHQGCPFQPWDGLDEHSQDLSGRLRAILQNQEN
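HeLa cells stably expressing Vif and C-terminally eYFP-tagged A3G, seeded overnight at 37 deg C, then exposed to compound by pintool overnight at 37 deg C. Rise in yellow fluorescence (Ex 488/Em 500-530, Acumen) marks blocked Vif-driven A3G degradation.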
SW480 rerep = DNA re-replication induction in SW480 cells; SW480 DNA re-replication, Hoechst DNA content imaging, 48 h; Potency, µM (doses to about 46.1 µM), inactives show at the top dose re-replication activation, most hits filed as activators; 1.8% of 340,000 active; AID 624297; also: potency is read from the fitted curve at half-maximal effect; % of control where 0% means no effect; nearly all actives have a fitted effect of over 55% in size
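Treated cells incubate 48 hr (37 C, 5% CO2), are stained 40 min with Hoechst, and nuclear fluorescence is enumerated; a rise in nuclei with high DNA signal marks re-replication.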
Giardia killer = Giardia lamblia killing; Giardia lamblia trophozoite viability; activity change, % at 7.66 µM, hits read low; 0.15% of 340,000 active; in the data active = activity change below about -80%; inconclusive = between about -30% and that limit;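 also: parasites exposed to compound for two days anaerobically before the ATP read; % is scaled to controls: 0 for no effect and ±100 for the full control effect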
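Luminescent ATP signal served as the viability read-out, measured 15-30 min after adding ATP detection reagent to trophozoites that had been incubated with compounds for 48 hrs at 37 deg C anaerobically at 100 cells/well.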
MCF10A rerep = induces DNA re-replication in MCF 10a normal breast cells; MCF 10A DNA re-replication, Hoechst nuclear intensity, 48 h; Potency, µM (doses to about 46.1 µM), inactives show at the top dose activity, positive = re-replication, most hits filed as activators; 2.9% of 350,000 active; AID 624296; also: potency is read from the fitted curve at half-maximal effect; % of control where 0% means no effect; nearly all actives have a fitted effect of over 50% in size
IL1B secr inh = inflammasome signaling inhibition, IL-1 beta readout; THP-1 LPS/ATP IL-1B secretion, AlphaLISA, 16 h; active compounds read low; activity change, % at 57.5 µM; 4.7% of 360,000 active; AID 743279; in the data active = activity change below about -50%; inconclusive = mostly about -30% to -49%; also: % is scaled to controls: 0 for no effect and ±100 for the full control effect
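Secreted IL-1B measured by AlphaLISA bead assay after 16 h compound exposure of THP-1 cells; compounds (final up to 57.5 uM) added 1 h before LPS (250 ng/mL) and ATP (1.25 mM) stimulation; lower signal means less secretion.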
An asterisk follows results filed as active; ? = inconclusive; nt = no result shown; [ ] = dose if it differs, or a comment. Unless noted, calls follow the shape of the dose curve; as a rule, active = well fitted curve in the direction sought with a large enough effect; inconclusive = small, poorly fitted or top-dose-only effect, or another doubt; inactive = no such curve, though single readings can be large; an effect the other way counts as inactive or inconclusive.

SMILES | Vif-A3F inh | Vif-APOBEC3G blk | SW480 rerep | Giardia killer | MCF10A rerep | IL1B secr inh
O=C(Nc1ccc(O)cc1)c1ccccc1OCc1ccccc1 | -0.9% | -8.9% | -2.4% | -14.4 | 5.9% | -71.4*
CCCc1cc(=O)[nH]c(SCc2nc(-c3ccc(C)cc3)no2)n1 | -3.1% | -4.2% | nt | nt | nt | nt
CN(C(=O)c1cc(COc2c(F)cccc2F)on1)C1CCOC1 (centres undefined) | 5.4% | 2.4% | 1.3% | -5.4 | 11.2% | -4.2
O=C(c1cccs1)N1CCN(C(=O)c2cccs2)C1=S | -2.2% | -17.9% | 16.4µM* | 16.3 | 5.8µM* | -95.0*
Cc1cc(C(C)(C)C)cc(C)c1C[n+]1ccc2ccccc2c1 | -12.2% | -0.9% | 2.3% | 7.8 | ? | -51.6*
O=C(CCCN1C(=O)/C(=C/c2cccc(Br)c2)SC1=S)NCCCN1CCOCC1 | -0.2% | 0.8% | -1.9% | 11.3 | 23.1µM* | -96.4*
Cn1c2c(c3ccccc31)CCN(CCCCN1CCN(c3ccccc3)CC1)C2=O | 13.8% | 0.0% | ? | -2.3 | ? | -61.5*
Brc1ccc(-c2nnc(-c3ccccc3)c(N3CCSCC3)n2)cc1 | 0.9% | -12.5% | -3.3% | -10.8 | 5.9% | -0.7
CCc1nc(Nc2ccccc2OC)c2oc3ccccc3c2n1 | -12.4% | -3.6% | ? | -24.2 | ? | -54.2*
CN(C(=O)c1cnc(N2CCN(c3ncccn3)CC2)c2ccccc12)c1ccc(Cl)cc1 | -0.6% | 2.4% | 9.5% | -4.0 | ? | -83.9*
O=C(N/N=C/C(Cl)=C\c1ccccc1)c1cccs1 | 5.9% | -18.6% | 1.4% | -14.1 | -0.1% | -6.2
Cc1ccc(-c2cc(-c3ccc(C)o3)nc(N)c2C#N)cc1 | ? | ? | 23.1µM* | -8.7 | ? | -6.5
Cc1cc2oc(C(=O)Nc3c(C)n(C)n(-c4ccccc4)c3=O)cc(=O)c2cc1C | 1.0% | 0.4% | nt | nt | nt | nt
COc1cc(NC(=O)c2cc3c(=O)oc4ccc(C)cc4c3s2)cc(OC)c1OC | 0.1% | 4.2% | nt | nt | nt | nt
CC(=O)NC(CCS(C)(=O)=O)C(=O)Nc1cc(Cl)ccc1Cl (centres undefined) | -7.5% | 4.7% | -5.0% | -22.4 | 5.1% | 12.2
COc1ccc(N(CC(=O)Nc2ccc(C)c(C)c2)C2=NC3CS(=O)(=O)CC3S2)cc1 (centres undefined) | 10.7% | 5.1% | -5.3% | 6.0 | -0.5% | -13.5
CN(C)c1ccc(C(c2ccc(N(C)C)cc2)c2ccc([N+](=O)[O-])cc2)cc1 | -2.6% | 0.2% | 5.5% | -4.7 | 0.5% | -50.3*
COC(=O)c1c(-c2cccs2)csc1NC(=O)c1cccnc1 | nt | -25.0% | -0.1%[9.22 µM] | -2.1 | ? | -65.3*
COc1cc(C(=O)Nc2ccc(NC(=O)c3cccc(Cl)c3)nc2)cc(OC)c1OC | 2.0% | -0.1% | 0.8% | -11.4 | 11.4% | -3.9
COc1ccc(C2CC(c3ccccc3)Nc3nc(NC(=O)c4ccco4)nn32)cc1 (centres undefined) | 3.7% | -7.5% | -2.3% | 2.9 | -7.4% | -3.2
CC(C)S(=O)(=O)c1csc(NC(=O)Nc2cc(Cl)ccc2Cl)c1Cl | -24.3% | 1.7% | -9.4% | -2.1 | ? | -101.5*
Clc1ccc2c(NCCNC3CCCCC3)ccnc2c1 | -21.2% | 4.0% | 6.51µM* | -8.9 | ? | -95.4*
Cc1ccnc(NC(=O)Cc2ccc(-c3ccccc3)cc2)c1 | 1.9% | -9.6% | ? | -9.3 | 94.2% | ?
CCOC(=O)C1=C(C)N(c2ccc(OCC)cc2)C(=O)/C1=C\c1ccco1 | ? | -18.0% | 16.7% | -3.8 | 16.4µM* | -12.7
CC(=O)Nc1ccc(NC(=O)CCCc2c[nH]c3ccccc23)cc1 | 2.8% | -2.0% | -4.4% | -9.2 | -7.2% | -15.3
SMILES | Vif-A3F inh | Vif-APOBEC3G blk | SW480 rerep | Giardia killer | MCF10A rerep | IL1B secr inh
Cc1ccccc1-c1nc(CN2CCC(C(=O)O)CC2)c(C)o1 | 1.8% | 2.3% | -4.1% | -8.9 | 16.0% | -7.0
Nc1cccc2c1C(=O)N(CCOc1ccccc1F)C2=O | ? | -1.8% | ? | -17.8 | 18.4µM* | 34.1
Cc1[nH]c2ccccc2c1C(O)CN1CCN(c2cccc(C(F)(F)F)c2)CC1 (centres undefined) | 6.1% | -12.4% | -1.7%[9.22 µM] | -26.9 | ? | -103.2*
COc1cccc(-n2c(=O)c3c(C)c(C(=O)N(C)C)sc3n(Cc3ccc(F)cc3Cl)c2=O)c1 | 1.9% | -7.1% | nt | nt | nt | nt
Cc1nnn(-c2nonc2N)c1C(=O)N/N=C/c1ccccc1O | -1.7% | -7.2% | 2.59µM* | -13.2 | -4.4% | 30.9
O=C(N/N=C/c1c[nH]c2ccccc12)c1ccc2c(c1)OCCO2 | 3.6% | ? | ? | -24.6 | 16.4µM* | nt
CCn1cc(Cl)c(C(=O)Nc2cccc(C(F)(F)F)c2)n1 | -7.3% | 2.1% | -6.8% | -17.1 | -4.1% | -63.6*
Cc1ccc(NC(=O)CS(=O)CC(=O)NCCCc2ccccc2)cc1Cl (centres undefined) | 1.0% | 1.5% | 7.31µM* | -16.5 | ? | ?
O=C(CSc1nnc(-c2cccs2)o1)c1cccs1 | -2.7% | 3.6% | ? | -4.2 | 3.66µM* | -0.9
COc1ccc(-c2nc(CCNC(=O)Cc3ccc(F)cc3)cs2)cc1 | 1.1% | 1.1% | nt | nt | nt | nt
Cc1noc2ncnc(N3CCCC(C(=O)Nc4cccc(C(F)(F)F)c4)C3)c12 (centres undefined) | 5.4% | -1.1% | nt | nt | nt | nt
CO[C@]12C(COC(N)=O)C3=C(C(=O)C(C)=C(N)C3=O)N1CC1NC12 (some centres undefined) | nt | nt | ? | nt | 6.8% | nt
COc1ccc(CCSc2n[nH]c(C(C)C)n2)cc1 | nt | 0.4% | nt | nt | nt | nt
C=CCOc1c(Br)cc(CNc2ccc(NC(=O)C(C)C)c(OC)c2)cc1OC | -5.8% | ? | 18.4µM* | -0.8 | 5.8µM* | -3.5
CCOC(=O)N1CCN(/[N+]([O-])=N/OCOC)CC1 | nt | 1.5% | nt | nt | nt | nt
O=C(NCc1ccccc1Br)c1ccc2c(c1)nc1n2CCOC1 | 0.2% | -8.2% | nt | nt | nt | nt
CCn1cc(C(=O)OCC(=O)Nc2cc(Cl)ccc2OC)c(=O)c2ccc(C)nc21 | 0.4% | -0.1% | nt | nt | nt | nt
CCOC(=O)c1c(N)n(-c2ccc(N)cc2)c2nc3ccccc3nc12 | 2.1% | -0.5% | -325.4% | -16.3 | -6.9% | -4.4
CCN(CC)C(=O)c1sc2c(c1C)c(=O)n(CCc1ccccc1)c(=O)n2Cc1ccc(C)cc1 | 4.6% | -1.3% | nt | nt | nt | nt
